Data on 40 compounds can be found in PubChem BioAssay (NCI).

This is part of a sample that, as a whole, favours compounds with a hit. Of some 83,000 tested, about 20% had one in any assay.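 The endpoint reported here, percent growth, reads 100 for growth as untreated, 0 for no net growth and -100 for all cells dead.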 Unmarked numbers belong to inactive results. The source made the active and inactive calls. How the source made its calls: active means growth percent below 10; inactive means the rest.

The test system of the test is K-562 leukemia. The test can be described thus: NCI-60 one-dose screen, 48 h (100 = growth as untreated, 0 = no growth, -100 = all killed). The settings on record: 10 µM.
For the compound `O=C(COc1cccc(/C=C2\CSc3ccccc3C2=O)c1)c1ccc(Cl)cc1`, the growth was -76.8% (active). In the case of `CCn1c(CSc2nc3ccccc3c(=O)n2CCc2ccccc2)n[nH]c1=S`, the growth is 71.6%. In the case of `COc1ccc2nc3cc(Cl)ccc3c(NCCCNCCO)c2c1` it was -4.13% (active). With `Cc1cc(Br)nnc1Br`, the growth was 99.5%. Under `Cc1ccc(NC(=S)NNC(=S)Nc2ccc(C)cc2)cc1` stands 19.4%; under `COc1ccc(C2CC(c3cccs3)=NN2c2ccc(S(N)(=O)=O)cc2)cc1` (stereo not given), 67.6%; under `CC[N+](CC)=c1ccc2nc3c(cc(NCc4ccccc4)c4ccccc43)oc-2c1`, -26.1% (active). In the case of `COC1=CC(=O)OC(c2ccc(OC)cc2)C1` (stereo not given) it was 130%. In the case of `COc1ccccc1-n1c(-c2csc(NC(C)=O)n2)n[nH]c1=S` it was 87.5%; in that of `COc1cc(NC(=O)C2=C(N3CCOCC3)/C(=C/c3ccc(Cl)cc3)CC2)cc(OC)c1OC`, 49.7%; in that of `C#CC(C)(O)[C@@H]1C[C@H](CC(=O)O)C1(C)C` (stereo not given in full), 118%. For the compound `COc1nc2c(c(=O)n1C)CN(c1ccccc1)C(=O)C(C)N2` (stereo not given), the growth was 101%. In the case of `C=CCNCCN1C(=O)c2ccc3c4c(ccc(c24)C1=O)C(=O)N(CCNCC=C)C3=O` it was 1.43% (active); in that of `COc1cc(-c2ccc[nH]2)[nH]c1/C=C1\N=C(C)C(C(=O)NC(C)C)=C1C`, 1.73% (active). Take `O=C1c2ccccc2C(=O)N1CCCCNc1ccccc1`: the growth is 149%. Under `CC(C)c1ccc(C(C)C(=O)N(CC2=C(C(C)c3ccccn3)c3ccccc3C2)C(C)C)cc1` (stereo not given) stands 24.5%; under `Cc1ccc(C)c(COc2cc(NC(=O)c3ccc4c(c3)OCO4)ccc2N(C)S(C)(=O)=O)c1`, 13.3%; under `Cc1cc(NC(=O)c2ccc(C)c(Nc3nccc(-c4cccnc4)n3)c2)cc(-n2cnc(C)c2)c1`, -36.2% (active). Regarding `COc1ccc(C2CC(c3cc(OC)c(OC)c(OC)c3)=NN2)cc1` (stereo not given), the growth is 11.2%. Under `CC1OC2CC(=O)OC2C2=C1C(=O)c1c(O)c3c(c(O)c1C2=O)C1CC(O)C3(O)C(C)O1` (stereo not given) stands 6.27% (active); under `Nc1ncc(-c2cnn(C3CCNCC3)c2)cc1-c1nc2ccccc2o1`, -60% (active); under `CCCCCCCCCCCC[n+]1c(C)cc(N)c2ccccc21`, -39.5% (active). As for `COc1ccc(-c2nn(-c3cccc(Cl)c3)cc2/C=C2\NC(=S)N(c3ccc(Cl)cc3)C2=O)cc1`, the growth was -12.2% (active). As for `CC(=O)Nc1cc2c(cc1Cl)Cc1cc(Cl)ccc1-2`, the growth was 108%. Under `COC(=O)CC[C@@H](C)[C@H]1CC[C@H]2[C@@H]3CC[C@@H]4C[C@H](O)CC[C@]4(C)[C@H]3C[C@H](O)[C@]12C` stands 76.4%. Under `O=C1NC(=O)c2c(CCCSc3nc4ccccc4c(=O)n3CCc3ccccc3)cccc21` stands 89.7%; under `Cc1ccc(C2=NN(c3ccc(S(C)(=O)=O)cc3)C(=O)CC2)cc1`, 11.7%.

Regarding `CCOC(=O)Cn1c(=O)c2sc3ncccc3c2n2nnc(-c3ccccc3)c12`, the growth is 96.4%. In the case of `c1ccc(CCCCc2ccc3ccccc3n2)cc1`, the growth is 102%.

Turning to `COc1ccc(-c2nn(-c3cccc(Cl)c3)cc2-c2c(C#N)c(=O)n3[nH]c(-c4ccccc4)nc3c2C#N)cc1`, the growth is 78.3%. In the case of `COc1ccc2c(c1)C(=O)/C(=C/c1cccc(OCC(=O)c3ccc([N+](=O)[O-])cc3)c1)CO2` it was -81.2% (active); in that of `NC(N)=N/N=C(\c1ccccc1)C(O)c1ccccc1` (stereo not given), 90.7%.

For the compound `COc1ccc2c(c1)C(CC(=O)NN)CCC2` (stereo not given), the growth was 94.3%. With `Cc1cc(=O)n2nnc3cc(C(F)(F)F)ccc3n12`, the growth is 99.1%. In the case of `NS(=O)(=O)c1ccc(N2N=C(c3ccccc3)CCC2=O)cc1` it was 85.1%; in that of `COc1ccc(-c2nc(-c3nc4ccc(C)cc4[nH]3)cc3c2[nH]c2ccccc23)cc1`, 17%; in that of `COc1cc(C2CC(c3ccccc3)=NN2C(C)=O)cc(OC)c1OC` (stereo not given), 36.9%. Under `CSc1ccc(-c2cc(-c3ccc(NC(=O)CCCN4CCCC4)cc3)nc(-c3ccc(NC(=O)CCCN4CCCC4)cc3)c2)cc1` stands -36.4% (active); under `CC(C1=C(CN(C(=O)Cc2cn(-c3ccccc3)nc2-c2ccc(Cl)cc2)C(C)C)Cc2ccccc21)c1ccccn1` (stereo not given), 43.4%. As to `O=C1OC(C(Cl)(Cl)Cl)OC1C(Cl)(Cl)Cl` (stereo not given), the growth is 91.3%.
